Test in all cases: NCI-60 one-dose screen, 48 h (100 = growth as untreated, 0 = no growth, -100 = all killed)
Holding throughout (conditions): 10 µM unless noted

The test system of experiment [1] is DU-145 prostate.
Experiment [2] relates to K-562 leukemia.
Experiment [3] has as its system MALME-3M melanoma.
For experiment [4], the system named is MDA-MB-231 breast.
Experiment [5] relates to RXF 393 renal.
Experiment [6] relates to SF-268 CNS.
The subject of experiment [7] is SF-295 CNS.
Experiment [8] concerns SF-539 CNS.
Experiment [9] relates to M14 melanoma.
For experiment [10], the system named is HCT-15 colon.
Experiment [11] relates to HT29 colon.
The subject of experiment [12] is SNB-75 CNS.
Experiment [13] relates to SNB-19 CNS.
The test system of experiment [14] is U251 CNS.
The test system of experiment [15] is PC-3 prostate.
Experiment [16] relates to SK-MEL-5 melanoma.
Experiment [17] concerns UACC-62 melanoma.
For experiment [18], the system named is LOX IMVI melanoma.
For experiment [19], the system named is SK-MEL-28 melanoma.
Experiment [20] has as its system UACC-257 melanoma.

Molecules are shown by their SMILES. This is part of a sample that, as a whole, favours compounds with a hit. Of some 83,000 tested, about 20% had one in any assay.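 Assay: single dose, 48 h. Readout: percent growth (0 = no net growth; negative = cell death). Active: <10.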 Values without a mark were called inactive. Activity calls are given as the source filed them.

Consider `Cc1cc(N(CCNc2ccnc3cc(Cl)ccc23)Cc2cccs2)nc(Cl)n1`, for which the growth in experiment [1] was 23.9%; in [2] it was -50.9% (active); in experiment [3], -29.4% (active); in [4], -35.7% (active); in experiment [5] it was -63.3% (active); in experiment [6], 19.3%. The growth is -44.6% (active) in [7]; -92.2% (active) in experiment [8]; -67.3% (active) in experiment [9]; 1.01% (active) in experiment [10]; -21.5% (active) in experiment [11]; -84.5% (active) in experiment [12]. Further, the growth in experiment [13] was 38.3%; in experiment [14], -57.3% (active); in [15], 21.1%; in experiment [16], -31.2% (active); in experiment [17], 13.4%; in [18], -74.4% (active). Moreover, the growth in experiment [19] was -43.4% (active).
As for `COCCN1CCN(Cc2ccc(-c3n[nH]c4c3C(=O)c3c(NC(=O)NN5CCOCC5)cccc3-4)cc2)CC1`, the growth was 4.89% (active) in experiment [1]; -0.714% (active) in [2]; -63.1% (active) in [3]; -18.1% (active) in experiment [4]; -87.4% (active) in [5]; 6.61% (active) in [6]. The growth in [7] is 2.78% (active); in [8], -86.2% (active); in experiment [20], -19.1% (active); in experiment [9] it was -52.6% (active); in [10], -13.6% (active); in experiment [11], -22.3% (active). The growth was -37.6% (active) in experiment [12]; 1.69% (active) in [14]; 3.15% (active) in [15]; -23.8% (active) in [16]; -77.2% (active) in [18]; -39.7% (active) in experiment [19].
As for `Cc1cc(C(=O)Nc2cc(Oc3ccc4nc(NC(=O)C5CC5)cn4n3)ccc2C)n(C)n1`, the growth in experiment [1] is 54.3%; in experiment [2], 7.79% (active); in experiment [3] it was -5.45% (active); in experiment [4] it was 21.9%; in experiment [5] it was -15.1% (active); in experiment [6] it was 40.9%. Moreover, the growth in experiment [7] was 52.5%; in [8] it was 3.9% (active); in experiment [20] it was -29% (active); in experiment [9], -8.27% (active); in experiment [10], 44.1%; in experiment [11] it was 4.61% (active). The growth in experiment [12] is 7.99% (active); in [14], 13.3%; in experiment [15], 49.8%; in [17] it was -16.9% (active); in experiment [18], -20.1% (active); in [19] it was 0.461% (active).
For `CCCS(=O)(=O)Nc1ccc(F)c(C(=O)c2c[nH]c3ncc(-c4ccc(Cl)cc4)cc23)c1F`, the growth in experiment [1] was 49.3%; in experiment [2], 21.9%; in experiment [3], 11.2%; in [4] it was 34.4%; in experiment [5], -11.6% (active); in experiment [6] it was 41.4%. The growth in [7] was 7.92% (active); in [8] it was 23.7%; in experiment [20], -6.6% (active); in [9] it was 3.85% (active); in experiment [10] it was 28.4%; in experiment [12] it was 8.13% (active). The growth in experiment [13] was 40.4%; in experiment [14] it was 18.5%; in [15], 21.8%; in experiment [16], 15.9%; in experiment [17], -22.6% (active); in [18], 16.5%. Further, the growth in experiment [19] is 1.65% (active).
Regarding `CC1(O)CC(c2nc(-c3ccc4ccc(-c5ccccc5)nc4c3)c3c(N)nccn23)C1` (centres undefined), the growth in experiment [1] is 34.1%; in experiment [2], 36.9%; in experiment [3], 30.4%; in experiment [4], 28.7%; in [5] it was 2.73% (active); in [6] it was 44.1%. The growth was 46.7% in [7]; -2.47% (active) in [8]; 25.7% in experiment [20]; 42.5% in experiment [9]; 21.1% in experiment [10]; 5.34% (active) in [11]. The growth in experiment [12] was 32%; in experiment [14], 56.7%; in experiment [15] it was 35.3%; in [16], 15%; in [17], 39.9%; in experiment [18], 34.7%. The growth in experiment [19] was 40.7%.
`O=C(Cn1ccnc1)Nc1ccc(-c2nc3ccccc3s2)cc1`: the growth in experiment [1] was 81.1%; in experiment [2], 39.6%; in [3] it was 81.8%; in experiment [4] it was 80.1%; in experiment [5], 102%; in experiment [6], 81.1%. The growth in [7] was 65.5%; in experiment [8], 81.3%; in [20] it was 67.6%; in [9] it was 94.4%; in experiment [10], 87%; in experiment [12], 88.8%. Besides, the growth is 76.5% in experiment [13]; 71.9% in experiment [14]; 65.9% in [15]; 39.2% in experiment [16]; 82.9% in experiment [17]; 73.4% in experiment [18].
Consider `Cn1nccc1Nc1nccc(-c2ccn([C@H](CO)c3ccc(Cl)c(F)c3)c(=O)c2)n1`, for which the growth in experiment [1] was 93.5%; in [2] it was 84.2%; in experiment [3], 0.796% (active); in [4] it was 90.8%; in experiment [5], 108%; in [6], 96.4%. Besides, the growth was 98.3% in experiment [7]; 104% in experiment [8]; 1.1% (active) in experiment [20]; 24.3% in [9]; 94.1% in [10]; 101% in experiment [12]. Moreover, the growth in experiment [13] was 94.1%; in experiment [14], 86.2%; in [15], 111%; in [16], 70.7%; in experiment [17], 9.88% (active); in [18] it was 58.5%. The growth in [19] was 16.9%.
Take `CN(C)CCOC(=O)Nc1nc2ccc(Sc3ccccc3)cc2[nH]1`: the growth in experiment [1] was 27.2%; in [2], 15.7%; in experiment [3], 49.2%; in [4] it was 47.8%; in experiment [5] it was 14.1%; in [6] it was 51%. Further, the growth in experiment [7] is 24.9%; in experiment [8], -0.508% (active); in experiment [20] it was 49.1%; in experiment [9] it was 0.259% (active); in experiment [10] it was 33.2%; in experiment [12], -10.2% (active). The growth was 36.4% in experiment [13]; 26.5% in experiment [14]; 28% in experiment [15]; 19.3% in experiment [16]; 42.4% in experiment [17]; 32.1% in experiment [18]. Moreover, the growth in experiment [19] was 63.7%.

Source of the values: PubChem BioAssay (NCI).
